Source: PubChem (several laboratories)
CYP2C19 act: cytochrome P450 2C19 (human) activation | P33261 | recombinant CYP2C19, luciferin-H EGE luminescence; active compounds read high; 0 = fully inhibited enzyme, 1 = untreated enzyme | activation factor at 5 µM | 96,000 tested, under 10 active;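 active means activation factor of at least 2 at 5 µM in the primary screen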;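 further: 0 = wells with 2.5 mM tranylcypromine and 1 = vehicle-only wells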
CYP2C9 inh: human CYP2C9 inhibition; 96,000 tested, 20% active; inhibition, % at 5 µM; AID 777; CYP2C9 Supersomes, luciferin-H conversion, luminescence;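 active means blocking of liver enzyme CYP2C9 beyond about 50% at 5 µM, limit read from the data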
CYP2C19 inh: blocks human cytochrome P450 2C19. P33261. CYP2C19 Supersomes, luciferin-H EGE luminescence, 30 min. inhibition, % at 5 µM. 96,000 tested, 21% active. AID 778;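 active means CYP2C19 inhibition above a set limit at 5 µM in the primary screen, cut at about 50% in these data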;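 further: plate controls were negative control wells for no effect and 2.5 mM tranylcypromine positive control for full effect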
PostGolgi yeast: growth inhibition of a yeast mutant, post-Golgi transport screen. post-Golgi transport phenotypic cell assay. inhibition, % at 10 µM. 98,000 tested, 0.9% active. AID 739;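 further: yeast cells grown in 1536-well plates; yeast grown about 18 h at 30C before absorbance read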
CYP2C9 activ: CYP2C9 (human) activation; P11712; recombinant CYP2C9, luciferin-H conversion, luminescence; active compounds read high; factor 1 = untreated enzyme, 0 = blocked; activation factor at 5 µM; 96,000 tested, 1.4% active; AID 1024;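 active means activation factor of 2 or more for CYP2C9 at a 5 µM dose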;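 further: 0 = sulfaphenazole-blocked wells and 1 = vehicle-only wells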
PostGolgi ctrl: growth of the yeast control strain, post-Golgi counter-screen. efflux-deficient yeast background strain, growth absorbance A615, 16 h. inhibition, % at 10 µM. 98,000 tested, 5% active. AID 738
Numbers without * were called inactive. This is a sample that favours compounds with a hit; in the whole collection about 32% have one here. Unless noted, no stated cut-off is given here; in the data, active means inhibition above about 30%; inactive means the rest.

SMILES	CYP2C19 act	CYP2C9 inh	CYP2C19 inh	PostGolgi yeast	CYP2C9 activ	PostGolgi ctrl
COc1cc(CNc2cc(C)ccc2C)cc(OC)c1OC	0	82*	98*	10	0.2	0
CC1CN(C(=O)C(c2ccccc2)c2ccccc2)CC(C)O1 (centres undefined)	0.9	11	10	-1	0.9	3
COc1cc(C)nc(N(C)S(=O)(=O)c2ccccc2Cl)n1	0.3	23	73*	-9	0.8	20
CCSc1nc2c(c(=O)n1Cc1ccccc1)SC(C)C2 (centres undefined)	0.8	16	16	1	0.8	33*
Cc1ccccc1Nc1nc(Nc2ccccc2C)nc(SC2=NCCS2)n1	0.5	77*	54*	-1	0.2	23
C/C(CC(=O)Nc1cc(Cl)ccc1Cl)=N\NC(N)=S	0.8	9	18	5	0.9	4
CCc1nc(OCCN(C)C)c2oc3ccccc3c2n1	1.1	6	-9	-2	0.9	-7
C=CCc1c(C)nc(SC)nc1Nc1ccc(C)cc1	0.9	5	6	-12	0.9	32*
Cc1cccc(CC(Cc2nc3ccccc3[nH]2)c2nc3ccccc3[nH]2)c1 (centres undefined)	0.1	88*	93*	-8	0.1	26
CC1(C)CC(=O)C(C=NCCCN2CCCC2=O)=C(O)C1	1	4	2	-3	1	1
COCCNC(=O)CCCCCn1c(=S)[nH]c2ccccc2c1=O	1	-14	1	-9	1.1	-1
CCOc1cc(CNc2ccc3c(c2)OCCO3)cc(Br)c1OCC(N)=O	0.5	86*	53*	-5	0.1	1
Cc1ccccc1NS(=O)(=O)c1cc(C(=O)N2CCCC2)ccc1C	0.8	35	20	1	0.6	4
COc1ccccc1-c1nnc(Sc2nc([N+](=O)[O-])nn2C)o1	0.6	-48	44	2	1.5	0
Cn1c(=O)[nH]c(=O)c2c1nc(NCc1ccccc1)n2CC(O)c1ccccc1 (centres undefined)	0.8	18	17	-17	0.8	-2
O=C(c1ccco1)N1CCN(C(=O)c2nn3cccnc3c2Cl)CC1	1.1	-5	-5	0	1.1	4
O=C(Nc1ccc(Cl)cc1Cl)C1CCC(=O)N1Cc1ccccc1Cl (centres undefined)	0.5	33	51*	-5	0.7	14
Cc1[nH]c(=O)[nH]c(=O)c1S(=O)(=O)NCCOC12CC3CC(CC(C3)C1)C2	1	3	-2	2	1	-1
COc1ccc2sc(NC(C)=O)nc2c1	0.8	8	16	4	0.9	-4
Cc1sc2nc(SCC(=O)NCc3cccs3)[nH]c(=O)c2c1C	0.8	67*	19	3	0.3	10
O=C1NC2=C(CCc3ccccc32)C(c2ccc(Br)cc2)N1 (centres undefined)	0.3	54*	65*	8	0.5	19
CCn1c(SCC(=O)Nc2ccccc2C)nnc1-c1ccccc1O	0.4	51*	57*	-1	0.5	11
CN1C=CC=C/C1=C1\SC(=S)N(C2CCCCC2)C1=O	0.4	26	58*	4	0.7	6
COc1ccccc1NC(=O)N1CCC(c2nnc(SCC(N)=O)n2C)CC1	1.1	-1	-9	5	1	13
Cc1ccc(S(=O)(=O)N(CCC(=O)O)Cc2ccc(Cl)cc2)cc1	0.6	54*	37	13	0.5	-4
SMILES	CYP2C19 act	CYP2C9 inh	CYP2C19 inh	PostGolgi yeast	CYP2C9 activ	PostGolgi ctrl
Cc1cc(N2CCCCC2)nc2ccc(NC(=O)c3ccc(Br)o3)cc12	0.1	81*	94*	5	0.2	-21
O=S(=O)(c1cccs1)N1CN(Cc2ccc(F)cc2)c2nc3ccccc3nc21	0.8	70*	22	-3	0.3	12
Cc1nc2ccccc2c(=O)n1NC(=O)Cc1ccc(Br)cc1	0.6	85*	40	-2	0.2	-1
C=CCn1c(CCNC(=O)C(C)(C)C)nc2ccccc21	0.6	8	40	9	0.9	14
CC(=O)N1CCc2ccc(C(=O)CN3CCN(c4cccc(C)c4C)CC3)cc21	1	0	-4	-1	1	0
COC(=O)c1c(NC(=O)Cc2ccccc2)sc(C)c1C	0.7	24	32	-3	0.8	2
